Test [1] is described as follows: NCI Yeast Anticancer Drug Screen. Data for the rad50 strain (AID 155).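 Further: 0% = growth of vehicle-only cultures of the same strain.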 Particulars: S. cerevisiae rad50 strain growth inhibition; at 50.0 µM; active compounds read high. The method, boiled down: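 Genetically altered yeast (DNA repair pathway); compound treatment; growth inhibition vs vehicle ctrl.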
Test [2] in a line: NCI Yeast Anticancer Drug Screen. Data for the mec2-1 strain (AID 157). The settings on record: S. cerevisiae mec2-1 strain, at 50.0 µM, active compounds read high. Summed up:
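mec2-1 yeast strain, carrying an alteration in DNA damage repair or cell cycle control, was exposed to compounds; growth inhibition was measured relative to vehicle-treated controls.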

A short description of test [3]: NCI Yeast Anticancer Drug Screen. Data for the sgs1 mgt1 strain (AID 161).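 Further: 0% = growth of cultures given vehicle only.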 Particulars: S. cerevisiae sgs1 mgt1 strain, at 50.0 µM, active compounds read high. The method, boiled down: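 This yeast growth screen uses a strain with defined DNA-repair lesions; compound-treated growth is compared with vehicle-treated growth.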
Test [4] can be described thus: NCI Yeast Anticancer Drug Screen. Data for the cln2 rad14 strain (AID 165).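 Further: 0% = growth equal to vehicle treated cultures.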 Particulars: S. cerevisiae cln2 rad14 strain, at 50.0 µM, active compounds read high. The method, boiled down:
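Yeast carrying cln2 and rad14 alterations (cell cycle control and DNA damage repair) were exposed to compounds. Growth inhibition was measured against vehicle-treated controls.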

A short description of test [5]: NCI Yeast Anticancer Drug Screen. Data for the bub3 strain (AID 167). Particulars: S. cerevisiae bub3 mutant strain, at 50.0 µM, active compounds read high. The method, boiled down: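 Yeast carrying a defined mutation is treated with each compound, and growth is compared with that of vehicle-exposed cells to give inhibition.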
A short description of test [6]: NCI Yeast Anticancer Drug Screen. Data for the mlh1 rad18 strain (AID 175). Particulars: S. cerevisiae mlh1 rad18 strain growth inhibition; at 50.0 µM; active compounds read high. The method, boiled down:
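Growth inhibition of the yeast strain was measured after compound exposure and expressed relative to vehicle-treated controls. The strain carries defined defects in DNA damage repair.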

About 79,000 compounds went through this panel and 15% of them were active in at least one assay; those are over-represented in the sample as a whole. Values without a mark were called inactive. Active and inactive are the calls of the source. No stated cut-off is given here; in the data, active means growth inhibition above about 70%; inactive means the rest.

`CC(=O)[O-].CC(=O)[O-].O=C(N/N=C/c1cc(Cl)cc(Cl)c1O)c1ccncc1.[Ni+2]`: the growth inhibition in test [1] is -12.6%; in test [2] it was 18.4%; in test [3], 19.1%; in test [4], -22.2%; in test [5], -0.05%; in test [6] it was 16.9%.

In the case of `CP(C)(=S)P(C)(C)=S`, the growth inhibition is 10.8% in test [1]; 6.05% in test [2]; 14.6% in test [3]; -9.1% in test [4]; 3.05% in test [5]; -18.5% in test [6].

`CC(=O)C1CCC2C3CC=C4CC(OOS(=O)c5ccc(C)cc5)CCC4(C)C3CCC12C` (stereo unspecified): the growth inhibition in test [1] was 43.2%; in test [2], 20.1%; in test [3], 46.2%; in test [4], -31.4%; in test [5], 22.4%; in test [6], 24.1%.

As to `COc1cc2c(cc1OC)[C@@H]1C(=O)c3ccc4c(c3O[C@@H]1CO2)C[C@H](C(C)C)O4`, the growth inhibition was -11.2% in test [1]; -40.2% in test [2]; -1.45% in test [3]; -9.25% in test [4]; -33.6% in test [5]; 7.2% in test [6].

As for `CCNC(=O)N1CC2CCC(C1)N2C`, the growth inhibition in test [1] is -1.15%; in test [2] it was 7.85%; in test [3], 6.45%; in test [4], -39.1%; in test [5], -18.8%; in test [6], 8.45%.

On to `CCOP1(=O)C=C(C)C(Cl)=C(C)C1` (stereo unspecified), for which the growth inhibition was 26.9% in test [1]; 8.35% in test [2]; 11% in test [3]; -14.3% in test [4]; 3.05% in test [5]; 20.9% in test [6].

For `CC(=O)Nc1cccc([As+](C)(C)C)c1`, the growth inhibition in test [1] is 14.3%; in test [2], 9.75%; in test [3] it was -2.8%; in test [4], -22.2%; in test [5], -3.35%; in test [6] it was 16.9%.

With `CCC(Br)(CC)C(=O)NC(N)=O`, the growth inhibition in test [1] is 13.1%; in test [2] it was -23.8%; in test [3], -13.9%; in test [4] it was -16.4%; in test [5], -10.8%; in test [6], -6.05%.

In the case of `CC(C)[C@]12O[C@H]1[C@@H]1O[C@]13[C@]1(O[C@H]1C[C@H]1C4=C(C(=O)OC4)[C@@H](O)C[C@@]13C)[C@@H]2O`, the growth inhibition is -8.4% in test [1]; -18.4% in test [2]; 6% in test [3]; -5.85% in test [4]; -0.3% in test [5]; -12.8% in test [6].

Consider `NC(=O)c1cc([N+](=O)[O-])c(N(CCCl)CCCl)c([N+](=O)[O-])c1`, for which the growth inhibition was 13.8% in test [1]; 17.1% in test [2]; 5.05% in test [3]; 17.9% in test [4]; -1.55% in test [5]; 17.8% in test [6].

In the case of `CCC1C(=O)NC(=O)N(c2ccccc2)C1=O` (stereo unspecified), the growth inhibition was 13.7% in test [1]; -8.3% in test [2]; -3.25% in test [3]; -39.4% in test [4]; 3.1% in test [5]; -6% in test [6].

As to `CC1=CC(=O)C2=C(C)C[C@H](O)[C@@H]3[C@H](OC(=O)[C@H]3C)[C@@H]12`, the growth inhibition in test [1] is -2.45%; in test [2] it was 2.95%; in test [3], 6.4%; in test [4], 17.2%; in test [5] it was 6.25%; in test [6], 8.85%.

Take `N#CS.N=C=S.N=C=S.[Co+3].[NH-]CC[NH-].[NH-]CC[NH-]`: the growth inhibition is 10.5% in test [1]; 10.2% in test [2]; 36.4% in test [3]; 3.5% in test [4]; 27.9% in test [5]; 10.7% in test [6].

As to `O=[N+]([O-])c1ccc(OCCOCCOc2ccc(S(=O)(=O)F)cc2)c(Cl)c1`, the growth inhibition in test [1] is 56.2%; in test [2], 15.4%; in test [3] it was 21.8%; in test [4] it was 29.6%; in test [5] it was 45.4%; in test [6], 56.5%.

For `OC1C2CCC1C(N1CCOCC1)CC2` (stereo unspecified), the growth inhibition was 0.25% in test [1]; 3.85% in test [2]; 8.05% in test [3]; -7.15% in test [4]; 18.5% in test [5]; 5.5% in test [6].

Consider `CCOP(=O)(CC(=O)C1CC1)OCC`, for which the growth inhibition in test [1] was -28.8%; in test [2], -20.5%; in test [3] it was -26.2%; in test [4], -21.9%; in test [5], -20.9%; in test [6], -43.1%.

As to `Cc1ccc(SCC(CSCCO)OCn2cnc3c2NC(N)=NC32OCCO2)cc1` (stereo unspecified), the growth inhibition is 6.15% in test [1]; 2.3% in test [2]; -37.2% in test [3]; -7.4% in test [4]; -12.3% in test [5]; -56.9% in test [6].

On to `CCOC(=O)NP(=O)(Nc1ccc(C)cc1)Nc1ccc(C)cc1`, for which the growth inhibition is 6.2% in test [1]; -12% in test [2]; -0.3% in test [3]; 6.75% in test [4]; -9.55% in test [5]; -1.45% in test [6].

On to `CN(C)c1cccc(NC2=NCCO2)c1`, for which the growth inhibition is -21.3% in test [1]; -24.5% in test [2]; -27.7% in test [3]; 7.35% in test [4]; -20.4% in test [5]; -14.6% in test [6].

On to `[CH3][Sn]([CH3])([n]1cnc(N)nc1=O)[n]1cnc(N)nc1=O`, for which the growth inhibition is 4.75% in test [1]; 0% in test [2]; -10.3% in test [3]; -1.45% in test [4]; -2.55% in test [5]; -60.4% in test [6].

With `COc1cccc2c1C(=O)c1c(O)c3c(c(O)c1C2=O)C[C@@](O)(C(=O)CO)C[C@@H]3OC1CC(N2CCOCC2C#N)C(O)C(C)O1` (stereo partly specified), the growth inhibition in test [1] was 90.1% (active); in test [2], 91.2% (active); in test [3] it was 92.4% (active); in test [4] it was 89.8% (active); in test [5], 90.5% (active); in test [6], 91% (active).

For the origin of these results see PubChem BioAssay (NCI).
